In all, about 33,000 sequences were measured (“E-score (-0.5 to 0.5)”: median about -0.053, highest 2% from about 0.37 on). The sample holds the highest values, similar sequences and a random draw of the others, so the mix is not that of the screen.
These sequences were tested against Hap1 (UniProt P0CE41) (assay: PBM E-score (8-mer binding enrichment) (E-score (-0.5 to 0.5)); higher = stronger / more preferred TF binding). Settings: protein concentration: 200 nM; construct: GST-DNA-binding domain.
UniProt P0CE41, sequence (P0CE41 whole entry, the tested form may be a part): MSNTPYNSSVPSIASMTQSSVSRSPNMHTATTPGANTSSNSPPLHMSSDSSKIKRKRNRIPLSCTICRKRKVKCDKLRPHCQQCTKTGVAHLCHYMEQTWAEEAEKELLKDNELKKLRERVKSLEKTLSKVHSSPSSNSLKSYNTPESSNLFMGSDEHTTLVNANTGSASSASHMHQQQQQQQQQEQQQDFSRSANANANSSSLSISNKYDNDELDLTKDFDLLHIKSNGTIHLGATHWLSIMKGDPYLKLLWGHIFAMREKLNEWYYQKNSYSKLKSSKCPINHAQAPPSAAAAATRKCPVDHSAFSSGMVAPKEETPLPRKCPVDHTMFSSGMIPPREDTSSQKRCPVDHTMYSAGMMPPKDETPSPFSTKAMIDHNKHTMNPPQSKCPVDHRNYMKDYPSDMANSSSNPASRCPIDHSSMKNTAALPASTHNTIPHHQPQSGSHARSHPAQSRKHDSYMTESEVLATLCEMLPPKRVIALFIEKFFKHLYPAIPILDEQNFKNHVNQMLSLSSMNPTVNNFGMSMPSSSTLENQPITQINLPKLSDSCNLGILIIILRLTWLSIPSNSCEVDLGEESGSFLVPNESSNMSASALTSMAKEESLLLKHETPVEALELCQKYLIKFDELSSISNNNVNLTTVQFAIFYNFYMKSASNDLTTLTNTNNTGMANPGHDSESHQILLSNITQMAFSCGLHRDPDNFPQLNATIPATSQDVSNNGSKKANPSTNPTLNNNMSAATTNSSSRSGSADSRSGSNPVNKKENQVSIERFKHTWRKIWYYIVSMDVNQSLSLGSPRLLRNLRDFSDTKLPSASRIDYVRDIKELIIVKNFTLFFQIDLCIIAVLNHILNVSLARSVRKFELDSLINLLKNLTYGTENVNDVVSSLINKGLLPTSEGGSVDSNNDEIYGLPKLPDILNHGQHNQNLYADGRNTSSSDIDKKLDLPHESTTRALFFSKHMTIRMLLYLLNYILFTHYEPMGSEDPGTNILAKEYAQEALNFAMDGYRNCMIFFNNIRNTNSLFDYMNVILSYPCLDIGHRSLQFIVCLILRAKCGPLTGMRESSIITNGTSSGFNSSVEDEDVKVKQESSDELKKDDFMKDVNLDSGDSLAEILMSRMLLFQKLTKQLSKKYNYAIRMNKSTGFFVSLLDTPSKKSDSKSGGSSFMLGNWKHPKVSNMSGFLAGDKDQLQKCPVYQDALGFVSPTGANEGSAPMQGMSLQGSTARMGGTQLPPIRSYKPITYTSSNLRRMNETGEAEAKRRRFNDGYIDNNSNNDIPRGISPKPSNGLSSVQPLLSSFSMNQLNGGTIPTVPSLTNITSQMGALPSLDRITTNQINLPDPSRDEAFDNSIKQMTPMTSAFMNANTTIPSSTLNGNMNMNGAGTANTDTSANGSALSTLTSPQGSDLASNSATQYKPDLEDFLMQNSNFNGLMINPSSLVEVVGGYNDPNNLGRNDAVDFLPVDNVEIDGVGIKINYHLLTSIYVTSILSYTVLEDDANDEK
Outline: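 Masliner-normalised scans of fluorescent anti-GST signal were the basis for scoring. That signal came from GST-tagged yeast transcription factors applied at about 100-200 nM to double-stranded universal all-10-mer Agilent arrays on fresh or once-stripped slides. Each ungapped eight-base word, pooled with its reverse complement, received an E-score from the Universal PBM Analysis Suite.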
For GTCAGCAA, the “PBM E-score” value was -0.157.
For ACCCCCGT, the “PBM E-score” value was 0.126.
With ATACGGTG the “PBM E-score” value was 0.0257.
For CAGTTTCA, the “PBM E-score” value was -0.241.
ATACCCGC was tested, and the “PBM E-score” value was 0.253.
For AGGGGGAC, the “PBM E-score” value was -0.213.
For TAATCCGA, the “PBM E-score” value was 0.346.
In the case of CACGATAA, the “PBM E-score” value was 0.087.
With TCCGGTCA the “PBM E-score” value was 0.385.
CACCCTAC was tested, and the “PBM E-score” value was -0.27.
For CTTTCGGA, the “PBM E-score” value was 0.399.
In the case of GCGGAGTA, the “PBM E-score” value was 0.25.
With GCACTGGA the “PBM E-score” value was -0.275.
For AACACCAA, the “PBM E-score” value was -0.314.
In the case of CCGTCCGA, the “PBM E-score” value was 0.399.
For CCTCCGCA, the “PBM E-score” value was 0.173.
In the case of GATCCGAC, the “PBM E-score” value was 0.273.
In the case of AGGGTCAC, the “PBM E-score” value was -0.193.
With TGTCCTAA the “PBM E-score” value was -0.338.
With GCAGCTTA the “PBM E-score” value was -0.171.
In the case of AGAGTAAT, the “PBM E-score” value was 0.076.
For AGCCCGAG, the “PBM E-score” value was 0.208.
In the case of CAGTCCAC, the “PBM E-score” value was -0.272.
For ACTATGCA, the “PBM E-score” value was -0.16.
With CCCCATCG the “PBM E-score” value was 0.172.
CGGTGCTC was tested, and the “PBM E-score” value was 0.161.
In the case of AACGGAGC, the “PBM E-score” value was 0.241.
With ATCGAATG the “PBM E-score” value was -0.076.
CTTCCGGA was tested, and the “PBM E-score” value was 0.404.
In the case of CTTCGAAA, the “PBM E-score” value was -0.279.
In the case of CAGATACG, the “PBM E-score” value was 0.0074.
With CTAACGGC the “PBM E-score” value was 0.184.
In the case of AGGTGAAG, the “PBM E-score” value was -0.184.
ACGATAGG was tested, and the “PBM E-score” value was 0.0214.
For AACTCCGA, the “PBM E-score” value was 0.474.
With ACCGGTAG the “PBM E-score” value was 0.228.
For CCCGATGA, the “PBM E-score” value was 0.285.
In the case of ATACCCCG, the “PBM E-score” value was 0.346.
In the case of TACCGACA, the “PBM E-score” value was 0.209.
AGTCCGTG was tested, and the “PBM E-score” value was 0.299.
For CGGGCCTA, the “PBM E-score” value was 0.383.
In the case of CGGCTAGC, the “PBM E-score” value was 0.0611.
In the case of CGGATCCG, the “PBM E-score” value was 0.401.
CGGCGGTC was tested, and the “PBM E-score” value was 0.244.
ATGGTTTG was tested, and the “PBM E-score” value was 0.0601.
For GACTGTAC, the “PBM E-score” value was -0.171.
In the case of ATATCGGG, the “PBM E-score” value was 0.436.
With CGCGAGCG the “PBM E-score” value was 0.104.
AAGGCCGC was tested, and the “PBM E-score” value was 0.135.
With ATAAATCC the “PBM E-score” value was 0.325.
With CTAAAACC the “PBM E-score” value was 0.291.
GAGCCGGA was tested, and the “PBM E-score” value was 0.379.
With CGACCGGC the “PBM E-score” value was 0.232.
In the case of ACCGGCCT, the “PBM E-score” value was 0.181.
For GTTATCGA, the “PBM E-score” value was 0.165.
With GCCGGATA the “PBM E-score” value was 0.426.
For AACGGTCA, the “PBM E-score” value was 0.246.
With ACTCCGTA the “PBM E-score” value was 0.244.
In the case of ATTTGGTC, the “PBM E-score” value was 0.141.
AGGATTTC was tested, and the “PBM E-score” value was 0.0343.
ACCTTGCC was tested, and the “PBM E-score” value was -0.132.
AGAGGGGA was tested, and the “PBM E-score” value was -0.0354.
For AATGCCGT, the “PBM E-score” value was 0.334.
In the case of GGGAAACA, the “PBM E-score” value was 0.112.
AGTTCCGA was tested, and the “PBM E-score” value was 0.395.
For TCGGACCA, the “PBM E-score” value was 0.381.
With ATCGGAGG the “PBM E-score” value was 0.227.
For CCCCGCAA, the “PBM E-score” value was 0.258.
ACGGAGAT was tested, and the “PBM E-score” value was 0.445.
AGCTTGCC was tested, and the “PBM E-score” value was -0.108.
For AAACCCGG, the “PBM E-score” value was 0.454.
With AAACCGGA the “PBM E-score” value was 0.328.
CAGCGGAG was tested, and the “PBM E-score” value was 0.245.
CCGACCGG was tested, and the “PBM E-score” value was 0.428.
With ACACTGAA the “PBM E-score” value was -0.0306.
For TGTCCACA, the “PBM E-score” value was -0.159.
ATATCGTA was tested, and the “PBM E-score” value was 0.11.
CGGTCGTA was tested, and the “PBM E-score” value was 0.383.
In the case of ATACTTCC, the “PBM E-score” value was 0.162.
For CACGGACA, the “PBM E-score” value was 0.312.
For AAGATGGG, the “PBM E-score” value was -0.126.
For ACGTCCGG, the “PBM E-score” value was 0.411.
TAGCACCA was tested, and the “PBM E-score” value was -0.14.
GCTTGACA was tested, and the “PBM E-score” value was -0.139.
With ATCCGGAC the “PBM E-score” value was 0.439.
For AGCGGGAA, the “PBM E-score” value was 0.207.
With GACAGGGC the “PBM E-score” value was -0.0413.
For ACCCGAAT, the “PBM E-score” value was 0.314.
With CCACATCA the “PBM E-score” value was -0.064.
CTCTCGGC was tested, and the “PBM E-score” value was 0.318.
With AGGCAAAG the “PBM E-score” value was -0.246.
AGGAGATA was tested, and the “PBM E-score” value was 0.253.
GGTAAATA was tested, and the “PBM E-score” value was 0.0374.
GTTCCGGA was tested, and the “PBM E-score” value was 0.383.
In the case of AGGGAACG, the “PBM E-score” value was -0.0997.
In the case of CGAGCGGA, the “PBM E-score” value was 0.37.
With CCGAAATC the “PBM E-score” value was 0.401.
In the case of AGTGCCAT, the “PBM E-score” value was -0.0559.
In the case of CGGCCTTA, the “PBM E-score” value was 0.439.
For GCTGATTA, the “PBM E-score” value was -0.00254.
AATCCCTG was tested, and the “PBM E-score” value was -0.18.
With TACCCCTA the “PBM E-score” value was -0.146.
With CTAGATGC the “PBM E-score” value was -0.224.
GAACCGGC was tested, and the “PBM E-score” value was 0.239.
With GCGGAGGA the “PBM E-score” value was 0.17.
With CTCCGACA the “PBM E-score” value was 0.291.
For CGATTTAA, the “PBM E-score” value was 0.0314.
For CCCAGAGA, the “PBM E-score” value was -0.226.
For CAAATAAG, the “PBM E-score” value was 0.0685.
With GGACCGCA the “PBM E-score” value was 0.186.
ACGGATTA was tested, and the “PBM E-score” value was 0.142.
With AGTAGCCC the “PBM E-score” value was 0.0495.
AACGGACA was tested, and the “PBM E-score” value was 0.369.
With CATGGGTC the “PBM E-score” value was -0.168.
In the case of TAGCTTAA, the “PBM E-score” value was -0.135.
With TCCCGGAA the “PBM E-score” value was 0.397.
For AATTCCTG, the “PBM E-score” value was -0.0671.
AATTCCGT was tested, and the “PBM E-score” value was 0.414.
For TCGTTCAA, the “PBM E-score” value was -0.246.
GAGTCCGC was tested, and the “PBM E-score” value was 0.249.
In the case of CCCACCGG, the “PBM E-score” value was 0.374.
In the case of CACCCCGG, the “PBM E-score” value was 0.264.
For CTATTTCC, the “PBM E-score” value was 0.397.
In the case of CGGAATTC, the “PBM E-score” value was 0.319.
GGCCGCTA was tested, and the “PBM E-score” value was 0.225.
For ACGCGAAA, the “PBM E-score” value was -0.00838.
In the case of ATATCTCC, the “PBM E-score” value was 0.437.
In the case of CAACAGAA, the “PBM E-score” value was -0.227.
With GATCAGCC the “PBM E-score” value was -0.11.
In the case of CAATTTGC, the “PBM E-score” value was -0.103.
With AATCCCAT the “PBM E-score” value was -0.107.
In the case of TTACCAAA, the “PBM E-score” value was -0.0884.
In the case of CCCCGGAC, the “PBM E-score” value was 0.397.
With CTGGCTTC the “PBM E-score” value was -0.194.
With CCCGGGGC the “PBM E-score” value was 0.33.
CGGCAGGA was tested, and the “PBM E-score” value was 0.175.
CACGGACC was tested, and the “PBM E-score” value was 0.341.
For ACGAGCCG, the “PBM E-score” value was 0.0797.
For CGAGGGCA, the “PBM E-score” value was -0.00305.
For CCGGAAGA, the “PBM E-score” value was 0.365.
With TGATAAAA the “PBM E-score” value was -0.0276.
ACAATCCC was tested, and the “PBM E-score” value was 0.254.
CTCCAATC was tested, and the “PBM E-score” value was -0.121.
In the case of AATGGGCC, the “PBM E-score” value was 0.0191.
GGCCGACA was tested, and the “PBM E-score” value was 0.383.
With CGCTCGTA the “PBM E-score” value was 0.0559.
In the case of CCCCGATA, the “PBM E-score” value was 0.44.
For AGATATCG, the “PBM E-score” value was 0.315.
For CATATCGG, the “PBM E-score” value was 0.404.
In the case of CGCCGGAG, the “PBM E-score” value was 0.399.
In the case of CGGAGCAC, the “PBM E-score” value was 0.196.
For AGTTTCCA, the “PBM E-score” value was -0.133.
For GAAACGGA, the “PBM E-score” value was 0.277.
In the case of AGCCGGGC, the “PBM E-score” value was 0.173.
For AGGGAATA, the “PBM E-score” value was 0.127.
With CAGATATC the “PBM E-score” value was 0.199.
With AATATCCA the “PBM E-score” value was 0.0415.
CGGGCTTA was tested, and the “PBM E-score” value was 0.437.
CCCGGCAG was tested, and the “PBM E-score” value was 0.21.
For ACAGGTTC, the “PBM E-score” value was -0.216.
CTAGCCGA was tested, and the “PBM E-score” value was 0.25.
In the case of GGGACCTA, the “PBM E-score” value was 0.116.
GCCGAACA was tested, and the “PBM E-score” value was 0.233.
With ACATCGCA the “PBM E-score” value was -0.0398.
With CTCCGGTA the “PBM E-score” value was 0.439.
With ACGGGCGA the “PBM E-score” value was 0.333.
In the case of CTGGACGA, the “PBM E-score” value was -0.158.
TCACGCGA was tested, and the “PBM E-score” value was -0.0375.
ATCCGGGG was tested, and the “PBM E-score” value was 0.399.
For CGACCGTA, the “PBM E-score” value was 0.0335.
AATGCCGA was tested, and the “PBM E-score” value was 0.405.
CGCGCCGC was tested, and the “PBM E-score” value was 0.228.

Reference: the supplement of paper PMC3334620
